# Source: PubChem BioAssay AID602141 (Sanford-Burnham Center for Chemical Genomics, 2011)
# Values joined by “and” are separate entries in the source; they are usually repeats but may differ in a detail not shown here. Equal entries are not always repeated. Out of some 360,000 compounds screened, about 1,300 (0.36%) were called active.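 The calls were made as follows: active = corrected activity change at or below -50% at 5 µM; inactive = the rest.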 The sample as a whole holds a higher share of actives than the screen did.
# Experiment: cytotoxicity in KKLEB CF airway cells, primary screen, cytotoxicity control for CF NF-kB inhibitor project, cell-based, uHTS, fluorescence assay plates (AID 602141)
# Settings: KKLEB CF airway cells viability, ATPlite luminescence, overnight; at 5 µM; stronger effect = lower value; cells stimulated with P. aeruginosa culture filtrate
row,SMILES,activity change (cytotoxicity)
1,COc1ccc(S(=O)(=O)NC(CC(=O)NCc2ccccc2OC)c2ccco2)cc1 (stereo not given),5% (inactive)
2,O=C(N/N=C/c1ccccn1)c1cccc(NC(=O)c2ccc(Cl)cc2)c1,-1.1% (inactive)
3,CN(CC(=O)NCCc1ccccn1)S(=O)(=O)c1ccc(Cl)cc1,10.8% (inactive)
4,O=C(O)Cc1ccc(NCc2ccccc2Cl)cc1,7.8% (inactive)
5,S=C(NN=Cc1ccccn1)Nc1ccccn1,-63.5% (active)
6,COc1ccc(C(C(=O)NC2CCCCC2)N(C(=O)CCl)c2ccccc2Cl)cc1 (stereo not given),4.1% (inactive)
7,CCCSc1nc2sc3c(c2c(=O)n1-c1ccc(OC)cc1)CCN(C)C3,6.6% (inactive)
8,COc1ccc(NC(=O)COC(=O)C2COc3ccccc3O2)cc1 (stereo not given),12.9% (inactive)
9,O=C(NCC(F)(F)F)c1ccc(S(=O)(=O)NCCc2ccc3c(c2)OCCO3)cc1,19.2% (inactive)
10,O=C(CCl)Nc1ccc(Sc2ccc(NC(=O)CCl)cc2)cc1,-68.5% (active)
11,COc1ccccc1CNC(=O)COC(=O)c1sc(C)nc1C,5.6% (inactive)
12,CCCN(CCC)C(=S)Nc1cc(C(=O)OC)ccc1C(=O)OC,-5.9% (inactive)
13,Cc1cc(C)cc(NC(=O)N(C)Cc2ccccc2)c1,1.9% (inactive)
14,COc1ccc(C2CC(=O)C=C(NCC3CCCO3)C2)cc1 (stereo not given),0% (inactive)
15,CCCCN=C1C([N+](=O)[O-])=CC=C2C1=NC1(CCCCC1)N2O,-4.3% (inactive)
16,Cn1c(SCC(=O)Nc2ccc(Br)cc2F)nnc1-c1ccco1,-9.6% (inactive)
17,C=CCn1c(C2CC(=O)N(c3ccc(C)cc3)C2)nc2ccccc21 (stereo not given),1.2% (inactive)
18,Cc1noc(C)c1C(=O)OC(C)C(=O)Nc1ccc2c(c1)OCO2 (stereo not given),1.3% (inactive)
19,COC(=O)c1ccccc1NC(=O)c1cncc(Br)c1,16% (inactive)
20,COc1ccc(CNc2c(CO)cnc3c2cnn3C)cc1,-62.1% (active)

row,SMILES,activity change (cytotoxicity)
1,NC(c1ccccc1)c1csc(NC(=O)Nc2cccc(C(F)(F)F)c2)n1 (stereo not given),-17.2% (inactive)
2,Cc1ccc(/C=N/NC(=O)Cn2ccc(C(F)(F)F)n2)o1,10.5% (inactive)
3,CC[C@]12c3[nH]c4cc(CCC(=O)N(C)C)ccc4c3CCN1C(=O)[C@@H](CC(=O)NCCCn1ccnc1)C[C@@H]2C(=O)N1CCN(C(=O)C2CC2)CC1,0.6% (inactive)
4,CN(C)/C=C(/C(=O)c1ccc(Cl)c(Cl)c1)c1nnnn1-c1ccccc1,7.2% (inactive)
5,COc1cccc(OCc2cc(/C=N/NC(=O)c3nc(Cl)c(Cl)c(N)c3Cl)ccc2OC)c1,-5.4% (inactive)
6,c1ccc2c(c1)OCC(c1nn3cnnc3s1)O2 (stereo not given),0.1% (inactive)
7,O=C(Cc1ccc(Cl)c(Cl)c1)Nc1ccc(SC(F)F)cc1,-64.7% (active)
8,CC(=O)c1cccc(-c2cnc3c(NC=O)cc(-c4ccc(N(C)C)cc4)cn23)c1,-27.1% (inactive)
9,Nc1c(-c2cccc(Cl)c2)cnn1-c1cccc([N+](=O)[O-])c1,4.3% (inactive)
10,CC1(C(=O)O)CCC(C(=O)Nc2ccc(Cl)c(Cl)c2)C1(C)C (stereo not given),3.1% (inactive)
11,COc1ccc(S(=O)(=O)n2cnc3ccccc32)c(C)c1,0.5% (inactive)
12,COc1ccc(CCNC(=O)CN(c2ccccc2)S(C)(=O)=O)cc1OC,8.4% (inactive)
13,CC(C)N(Cc1nc(-c2ccc3c(c2)OCO3)no1)CC1CCC(=O)N1 (stereo not given),7.7% (inactive)
14,O=C1CN(C(=O)c2ccccc2F)C(c2ccc(F)cc2)c2cc(F)ccc2N1 (stereo not given),11.6% (inactive)
15,CCc1nc2ccc(C(=O)N3CCC(O)(Cc4ccccc4)CC3)cn2c1N(C)C(=O)Cc1ccccc1,-15.5% (inactive)
16,CCNC(=O)CC1C(=O)N(c2ccc(F)cc2)C(=O)N1CCc1sccc1C (stereo not given),15.4% (inactive)
17,N#CCCN(C(=O)Nc1ccc(Cl)c(Cl)c1)C1CCCCC1,11.3% (inactive)
18,Cc1cc(C)cc(-c2nnc(SCC(=O)NC3CC3)o2)c1,8.4% (inactive)
19,Cc1csc(NC(=O)CSc2nc(=O)cc(N)n2-c2ccc(F)cc2)n1,-0.9% (inactive)
20,Fc1ccc(-c2ccc(CNCc3ccccn3)o2)cc1Cl,5.4% (inactive)

row,SMILES,activity change (cytotoxicity)
1,O=C(/C(=C/c1cccc(Cl)c1)c1nc2ccccc2[nH]1)c1ccccc1,-62.2% (active)
2,CCN1CCC(O)(/C=C/c2ccc(C)cc2)C(C(=O)/C=C/c2ccc(C)cc2)C1 (stereo not given),-73.7% (active)
3,O=C(NCCSc1ncc(-c2ccccc2)[nH]1)c1ccco1,0.1% (inactive)
4,COc1ccc(NC(=O)/C(Cl)=C(/Cl)S(=O)Cc2ccc(C)cc2)cn1 (stereo not given),-105% (active)
5,CCOc1ccc(-c2cc(C(=O)N/N=C/c3ccc(O)cc3)c3ccccc3n2)cc1,-15.6% (inactive)
6,Cc1c(CCO)c(=O)[nH]n1C(=O)c1c(F)cccc1F,1.8% (inactive)
7,O=C(Nc1ccccc1Cl)/C(Cl)=C(\Cl)S(=O)c1ccccc1 (stereo not given),-100% (active)
8,CC(=O)c1ccc(-c2cnc3c(NC=O)cc(-c4cccc(NS(C)(=O)=O)c4)cn23)cc1,-51.7% (active)
9,S=c1[nH]cc(-c2ccc(Cl)cc2)n1-c1ccccc1,6.2% (inactive)
10,COc1cc(C(=O)N(C)Cc2cccc(OC)c2OC)ccc1OCC(=O)Nc1cccc(C(F)(F)F)c1,7.7% (inactive)
11,CN(CC(=O)NCC(c1ccccc1)N1CCCC1)S(=O)(=O)c1ccc(Cl)cc1 (stereo not given),16% (inactive)
12,O=C(NNC(=O)c1ccc(-n2cncn2)c([N+](=O)[O-])c1)c1ccccc1,9.1% (inactive)
13,COc1ccc(CNc2nnnn2C)cc1,6.7% (inactive)
14,COCCCNC(=O)C1CC(=O)N(CCc2ccc(F)cc2)C1 (stereo not given),1.6% (inactive)
15,O=C(CSc1nnc(N2CCOCC2)n1-c1cccc(F)c1)N1CCN(c2ccccn2)CC1,-2.4% (inactive)
16,COC(=O)c1sc(-c2ccc(C(C)(C)C)cc2)cc1NC(=O)/C=C/C(=O)O,-51.8% (active)
17,CC(CN1CCCCC1)OC(=O)c1ccccc1Cl (stereo not given),0.5% (inactive)
18,CCCCn1c(N)c(N(CC(C)C)C(=O)CN(C)S(=O)(=O)c2ccc(F)cc2)c(=O)[nH]c1=O,1.7% (inactive)
19,c1ccc(CSc2ncnc3c2sc2nc(N4CCOCC4)c4c(c23)CCCC4)cc1,-51% (active)
20,COc1cc(NC(=O)c2cncc(-c3ccc(C#N)cc3)c2)cc(C(=O)Nc2cccc(C(F)(F)F)c2)c1,7.5% (inactive) and 5.1% (inactive)
